This is part of a sample that, as a whole, favours compounds with a hit. Of some 79,000 tested, about 15% had one in any assay. A number with no mark means an inactive call. Activity calls are given as the source filed them. Rule as the data show it: active = growth inhibition above about 70%; inactive = the rest.
Columns and labels:
[1] = NCI Yeast Anticancer Drug Screen. Data for the rad50 strain (AID 155);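 also: 0% = growth of vehicle-only cultures of the same strain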; settings: S. cerevisiae rad50 strain growth inhibition, hits give high values
Procedure, shortened: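 DNA repair mutant yeast, compound exposure, growth read-out; inhibition is taken relative to vehicle.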

[2] = NCI Yeast Anticancer Drug Screen. Data for the mec2-1 strain (AID 157); settings: S. cerevisiae mec2-1 strain, hits give high values
Procedure, shortened: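 Test agents were screened against the mec2-1 yeast strain, with defined DNA repair or cell cycle alteration. Growth was scored as inhibition against vehicle-only controls.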

[3] = NCI Yeast Anticancer Drug Screen. Data for the sgs1 mgt1 strain (AID 161);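 also: 0% = growth of cultures given vehicle only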; settings: S. cerevisiae sgs1 mgt1 strain, hits give high values
Procedure, shortened: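 Test agents were incubated with a DNA-repair-mutant yeast strain. Growth was then read and compared against vehicle-treated controls.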

[4] = NCI Yeast Anticancer Drug Screen. Data for the cln2 rad14 strain (AID 165);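 also: 0% = growth equal to vehicle treated cultures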; settings: S. cerevisiae cln2 rad14 strain, hits give high values
Procedure, shortened: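 Growth of compound-exposed yeast (cln2 rad14 genotype) measured and expressed as inhibition relative to vehicle.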

[5] = NCI Yeast Anticancer Drug Screen. Data for the bub3 strain (AID 167); settings: S. cerevisiae bub3 mutant strain, hits give high values
Procedure, shortened: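 In this screen, a yeast mutant lacking normal mitotic checkpoint function is challenged with compound. Relative growth versus vehicle gives the inhibition value.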

[6] = NCI Yeast Anticancer Drug Screen. Data for the mlh1 rad18 strain (AID 175); settings: S. cerevisiae mlh1 rad18 strain growth inhibition, hits give high values
Procedure, shortened: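 In this whole-cell yeast screen, a strain with altered DNA damage repair is challenged with compound, and its growth is measured against matched vehicle-treated controls.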

[7] = at 5.0 µM (retest, dose inferred, filed as 0.5)
[8] = at 50.0 µM (retest, dose inferred, filed as 5.0)

SMILES | growth inhibition [1, 7] | growth inhibition [1, 8] | growth inhibition ([1]; at 50.0 µM) | growth inhibition [2, 7] | growth inhibition [2, 8] | growth inhibition ([2]; at 50.0 µM) | growth inhibition [3, 7] | growth inhibition [3, 8] | growth inhibition ([3]; at 50.0 µM) | growth inhibition [4, 7] | growth inhibition [4, 8] | growth inhibition ([4]; at 50.0 µM) | growth inhibition [5, 7] | growth inhibition [5, 8] | growth inhibition ([5]; at 50.0 µM) | growth inhibition [6, 7] | growth inhibition [6, 8] | growth inhibition ([6]; at 50.0 µM)
NC(=O)C12OC3CC(CC(C3)O1)O2 | -25% | -10% | 5.95% | -8% | -17% | 11.4% | -9% | 12% | 11.3% | -1% | 3% | 71.2% (active) | 2% | 5% | 2.75% | 9% | -22% | 11.2%
COc1ccc2cc(CNCCCCCCCCNCc3ccc4cc(OC)ccc4c3)ccc2c1 | 22% | 99% (active) | 97.7% (active) | 6% | 100% (active) | 97.2% (active) | 19% | 99% (active) | 95.1% (active) | 9% | 99% (active) | 94.5% (active) | 9% | 100% (active) | 93.7% (active) | 31% | 99% (active) | 97.2% (active)
CCCC#CC(O)(C(=O)OC1CCN(C)CC1)C1CCCCC1 (centres undefined) | 34% | 55% | 63.5% | 36% | 53% | 45.1% | 12% | 69% | 65.9% | 41% | 55% | 53.5% | 23% | 56% | 58% | 46% | 79% (active) | 53.5%
S=C(C#Cc1ccccc1)Nc1ccccc1 | -73% | 87% (active) | 99.3% (active) | -36% | 97% (active) | 99.4% (active) | -30% | 96% (active) | 96.7% (active) | -37% | 94% (active) | 99% (active) | -47% | 96% (active) | 99% (active) | -93% | 94% (active) | 99% (active)
Nc1ccc2c(c1)S(=O)(=O)c1cc(O)ccc1O2 | 23% | 18% | 32.9% | 10% | 20% | -26.8% | 13% | 25% | -22.6% | 11% | 24% | -4.55% | 21% | 28% | -15.2% | 8% | 5% | -71%
Oc1ccc(/C=N/NC(=S)NC2CC3CC2C2C=CCC32)c(O)c1 (centres undefined) | 46% | 96% (active) | 87.8% (active) | 33% | 97% (active) | 90.8% (active) | 49% | 98% (active) | 92.5% (active) | 26% | 98% (active) | 89.3% (active) | 28% | 52% | 90.3% (active) | 65% | 96% (active) | 90% (active)
Cc1cccc(N2CCN(CC(O)COc3ccc4ccccc4c3)CC2)c1 (centres undefined) | -6% | -7% | 80.7% (active) | 13% | 18% | 72.1% (active) | -3% | 12% | 97.7% (active) | -4% | -6% | 60.1% | -5% | 4% | 41.1% | 26% | 28% | 90% (active)
Cc1cc(S(=O)(=O)Nc2nc(N)nc(N(C)C)n2)c(SC(C(=O)O)c2ccccc2)cc1Cl (centres undefined) | -11% | -4% | -8.65% | -3% | -15% | 14.1% | -11% | -8% | -0.25% | -15% | 4% | 93.2% (active) | 14% | -17% | 16.1% | -9% | -3% | 5.3%
OC(CCN1CCOCC1)c1ccc(Sc2ccccc2)cc1 (centres undefined) | 55% | 29% | 98% (active) | 46% | 21% | 98.9% (active) | 61% | 59% | 98.6% (active) | 53% | 15% | 67.1% | 88% (active) | 88% (active) | 99.3% (active) | 62% | 58% | 97.2% (active)
Oc1c(N2CCOCC2)cc(-c2cc(N3CCOCC3)c(O)c3ccccc23)c2ccccc12 | 26% | 30% | 82.2% (active) | 35% | 38% | 86.3% (active) | -19% | 9% | 50.3% | 9% | 21% | 42.5% | 16% | 43% | 51.6% | 35% | 39% | 80.5% (active)
ClC(Cl)(Cl)C1OCOC(C(Cl)(Cl)Cl)O1 (centres undefined) | 20% | 98% (active) | 99.2% (active) | 17% | 99% (active) | 99.2% (active) | 11% | 99% (active) | 99.3% (active) | 24% | 99% (active) | 99.3% (active) | 3% | 98% (active) | 99.3% (active) | 33% | 99% (active) | 99.3% (active)
ClCCOCCOc1c(Cl)cc(Cl)c(Cl)c1Cl | 6% | 12% | 58.4% | 0% | 13% | 27.6% | 9% | 58% | 43.5% | 4% | -11% | -26.7% | 3% | 14% | 59.6% | 9% | 26% | 71% (active)
Cc1[nH]c2c(C)cccc2c1C1Cc2ccccc2N1 (centres undefined) | 3% | 99% (active) | 98.4% (active) | -1% | 99% (active) | 98.8% (active) | -12% | 98% (active) | 98.8% (active) | -5% | 98% (active) | 98.5% (active) | 6% | 98% (active) | 98.7% (active) | 4% | 98% (active) | 98.2% (active)
CCNCC(O)COc1ccc2c(c1)[n+]([O-])nc(N)[n+]2[O-] (centres undefined) | 39% | 75% (active) | 61.1% | 31% | 88% (active) | 70% (active) | 42% | 60% | 62.8% | 42% | 41% | 40.9% | 47% | 84% (active) | 63% | 50% | 91% (active) | 58.8%
CS(=O)(=O)OCCN(CCOS(C)(=O)=O)c1ccc(C=Nc2ccc3oc(=O)ccc3c2)cc1 | 32% | 97% (active) | 52.1% | 35% | 95% (active) | 77.1% (active) | 22% | 86% (active) | 65.2% | 13% | 77% (active) | 22.4% | -4% | 14% | 40.1% | 72% (active) | 97% (active) | 88.7% (active)
Cc1ccc(S(=O)(=O)C2C=CC=CC=C2)cc1 | -156% | 84% (active) | 76.8% (active) | -51% | 54% | 86% (active) | -64% | 77% (active) | 14.7% | -62% | 42% | 52% | -71% | 66% | 71% (active) | -140% | 87% (active) | 82% (active)
S=C(N/N=C/c1ccccn1)N1CCCCC1 | 99% (active) | 98% (active) | 89.3% (active) | 97% (active) | 99% (active) | 92.4% (active) | 98% (active) | 97% (active) | 91.8% (active) | 96% (active) | 99% (active) | 93% (active) | 98% (active) | 100% (active) | 92% (active) | 98% (active) | 99% (active) | 89.5% (active)
COc1ccc(C2CC(c3c(O)ccc4ccccc34)=NN2)cc1OC (centres undefined) | -4% | 97% (active) | 89.2% (active) | -3% | 97% (active) | 91.8% (active) | -6% | 97% (active) | 90.4% (active) | -11% | 97% (active) | 90.2% (active) | 8% | 96% (active) | 90.5% (active) | -1% | 97% (active) | 89.7% (active)

Source: PubChem BioAssay (NCI)
